We go through eleven molecules from the supplement of paper PMC6279402.

The subject of this assay is A549. As to the kind of experiment: relative viability (normalised to negative control = 1, bortezomib = 0) (fraction); higher = less cytotoxic. As to conditions: inflammatory serum-free RHB-A with cytokines + LPS, 5 d + 24 h CellTiter-Blue. Background: Resazurin is reduced to fluorescent resorufin, in cell work by metabolically active cells.
Where [1] appears, read: compound 30 nM, GSK126 pretreatment: 5 uM GSK126.
Where [2] appears, read: compound 30 nM, GSK126 pretreatment: none (vehicle).
[3] abbreviates: compound 300 nM, GSK126 pretreatment: 5 uM GSK126.
Where [4] appears, read: compound 300 nM, GSK126 pretreatment: none (vehicle).

± gives the standard deviation of the averaged measurements.

As to `O=C(NC1CCNCC1)c1n[nH]cc1NC(=O)c1c(Cl)cccc1Cl`, the relative viability runs as follows: under setting [1], 0.969 ± 0.17; under setting [2], 0.924 ± 0.074; under setting [3], 0.0464 ± 0.029; under setting [4], 0.136 ± 0.057.

As to `Nc1cccc2c1CN(C1CCC(=O)NC1=O)C2=O` (centres undefined) [Lenalidomide], the relative viability reads like this: under setting [1], 0.854 ± 0.11; under setting [2], 0.789 ± 0.061; under setting [3], 0.882 ± 0.059; under setting [4], 0.82 ± 0.035.

Turning to `Cc1nc(N)sc1-c1ccnc(Nc2ccc(N3CCOCC3)cc2)n1`, the relative viability by setting is: under setting [1], 0.898 ± 0.061; under setting [2], 0.913 ± 0.011; under setting [3], 0.797 ± 0.1; under setting [4], 0.72 ± 0.083.

Turning to `COc1cc2nccc(Oc3ccc(NC(=O)C4(C(=O)Nc5ccc(F)cc5)CC4)cc3)c2cc1OC` [XL184; Cabozantinib], the relative viability by setting is: under setting [1], 0.903 ± 0.061; under setting [2], 0.875 ± 0.12; under setting [3], 0.986 ± 0.043; under setting [4], 0.974 ± 0.014.

Turning to `CC1(COc2ccc3c(c2)ncn3-c2ccc3cccc(N4CCC(N)CC4)c3n2)COC1`, the relative viability is, setting by setting: under setting [1], 0.986 ± 0.081; under setting [2], 0.966 ± 0.12; under setting [3], 1.3 ± 0.087; under setting [4], 1.34 ± 0.12.

In the case of `Cc1cc(Nc2nc(N[C@@H](C)c3ccc(F)cc3)c(C#N)cc2F)n[nH]1`, the relative viability runs as follows: under setting [1], 1.23 ± 0.055; under setting [2], 1.16 ± 0.11; under setting [3], 0.269 ± 0.021; under setting [4], 0.309 ± 0.027.

As to `CN1CCN(CCOc2cc(OC3CCOCC3)c3c(Nc4c(Cl)ccc5c4OCO5)ncnc3c2)CC1` [AZD0530(Saracatinib)], the relative viability turned out to be 0.831 ± 0.073 under setting [1], 0.827 ± 0.071 under setting [2], 0.746 ± 0.057 under setting [3] and 0.914 ± 0.038 under setting [4].

`COc1cc2ncnc(Nc3cccc(Br)c3)c2cc1OC`: the relative viability was 0.996 ± 0.044 under setting [1], 0.976 ± 0.048 under setting [2], 0.537 ± 0.17 under setting [3] and 0.701 ± 0.086 under setting [4].

As for `CNC(=O)c1cc(COc2nnc(Nc3ccc(Cl)cc3)c3ccoc23)ccn1` [Telatinib (BAY 57-9352)], the relative viability is, setting by setting: under setting [1], 0.896 ± 0.11; under setting [2], 0.887 ± 0.073; under setting [3], 0.967 ± 0.13; under setting [4], 0.91 ± 0.13.

With `C[C@@H]1CCN(C(=O)CC#N)C[C@@H]1N(C)c1ncnc2[nH]ccc12`, the relative viability reads like this: under setting [1], 1.05 ± 0.18; under setting [2], 0.99 ± 0.17; under setting [3], 1.31 ± 0.067; under setting [4], 1.28 ± 0.1.

Take `COc1cc(Nc2ncc(F)c(Nc3ccc4c(n3)NC(=O)C(C)(C)O4)n2)cc(OC)c1OC` [R406(free base); R406]: the relative viability under setting [1] turned out to be 0.92 ± 0.13, the relative viability under setting [2] is 0.896 ± 0.067, the relative viability under setting [3] is 1.23 ± 0.096 and the relative viability under setting [4] was found to be 1.22 ± 0.087.
